Measured values: ChEMBL document CHEMBL3988442, “University of Dundee, Small-Polar-MMV Screening Library” (2021)
About 13,000 (27%) of roughly 48,000 compounds showed an effect of 50% or more. The list shows a part of the results.

What follows are compounds tested on Wolbachia pipientis (assay: Anti-Wolbachia Cell-Based Screen). Settings: 5 µM.
Assay type: functional
Set-up: scale not given: in the data most compounds retested in dose-response had high values

Compared with `Cc1c(C(=O)O)nnn1Cc1cccc(C(F)(F)F)c1`, `Cn1cc(CN2CC[C@@H]3[C@@H]2CCN3C(=O)Cc2cccc(F)c2)cn1.O=C(O)C(F)(F)F` is lower in “Percent Effect” value: 6.81% for the first, -1.291% for the second.

First: COc1cccc(CN2CCN3C(=O)NC[C@H]3C2)n1
Second: CN1CCC(N2CCN3C(=O)NC[C@H]3C2)CC1
The “Percent Effect” value of the first is higher: 7.899% for the first, -3.981% for the second.

First: Cc1csc(C2(NCC(O)COC(C)C)CCCC2)n1 (configuration not stated)
Second: COc1cc(C2(C(=O)NCCn3ccnc3)CCCC2)ccc1C
The “Percent Effect” value of the first is lower: -1.656% for the first, 17.74% for the second.

Going from `CC(=O)NC[C@H]1C[C@@H]2CCN1C[C@@H]2c1cc(-c2cccs2)nn1C` to `CC[C@H]1CN2CC[C@H]1C[C@@H]2CNC(=O)Nc1ccc(Br)cc1`, the “Percent Effect” value falls from -4.622% to -5.559%.

Going from `CN(C)[C@@H]1CN(C(=O)Cc2cccc(F)c2)[C@@H]2CCCO[C@H]12.O=C(O)C(F)(F)F` to `COCCN1CCO[C@H]2CN(C(=O)c3ccncc3F)C[C@H]21.O=C(O)C(F)(F)F`, the “Percent Effect” value falls from 118.8% to -13.21%.

Compared with `Cc1nnc(N2CCNCC2)c(C(N)=O)c1C`, `CCOC(=O)N1CCC2(CCNC2)C1.Cl` (configuration not stated) is higher in “Percent Effect” value: -61.72% for the first, -20.05% for the second.

First: O=C(NCc1cccnc1)[C@H]1CN2CCC1C[C@@H]2Cn1cc(CO)nn1 (some centres not stated)
Second: O=C(NCc1cccnc1)C1=NOC2(CCCN(CCO)C2)C1 (configuration not stated)
The “Percent Effect” value of the first is lower: 4.498% for the first, 6.778% for the second.

Going from `O=C1NCC2(CCCN(Cc3cccnc3)C2)Oc2ccccc21` (configuration not stated) to `O=C1NCC2(CCCN(Cc3ccncc3)C2)Oc2ccccc21` (configuration not stated), the “Percent Effect” value rises from 95.18% to 106%.

Compared with `CN(C)c1ncc2c(n1)C1(CCN(Cc3cccnc3)C1)COC2` (configuration not stated), `CN1CCC2(COCc3cnc(N4CCOCC4)nc32)C1.O=C(O)C(F)(F)F` (configuration not stated) is higher in “Percent Effect” value: -5.079% for the first, -0.9764% for the second.

Going from `O=C1Nc2ccccc2C12CCCN(Cc1ccncc1)C2` (configuration not stated) to `Cn1cc(CN2C[C@@H]3[C@@H](C2)OCC(=O)N3Cc2ccncc2)cn1`, the “Percent Effect” value rises from -10.97% to -7.726%.

Going from `CN1CCC2(CC1)CNC(=O)c1ccccc1O2` to `CN(c1ncccc1C#N)C1CCN(CCc2ccccn2)CC1`, the “Percent Effect” value rises from -4.791% to 3.648%.

Going from `Fc1cnc(N2CCC3(CC2)CN(Cc2cccs2)CCO3)nc1.O=C(O)C(F)(F)F.O=C(O)C(F)(F)F` to `Cc1cnc(N2CCC3(CC2)CN(Cc2cccs2)CCO3)nc1.O=C(O)C(F)(F)F.O=C(O)C(F)(F)F`, the “Percent Effect” value rises from 98.63% to 102.1%.

Compared with `O=C(O)C(F)(F)F.OCCN1CCOC2(CCCN(c3ncc(F)cn3)C2)C1` (configuration not stated), `Fc1cnc(N2CCCC3(CN(Cc4cccs4)CCO3)C2)nc1.O=C(O)C(F)(F)F` (configuration not stated) is higher in “Percent Effect” value: 13% for the first, 111.6% for the second.

First: CN(C)C(=O)CN1CCOCC2(C1)CN(c1ncccn1)CCO2.O=C(O)C(F)(F)F (configuration not stated)
Second: O=C(O)C(F)(F)F.c1cnc(N2CCOCC3(CN(Cc4nccs4)CCO3)C2)nc1 (configuration not stated)
The “Percent Effect” value of the first is higher: 101.1% for the first, 8.217% for the second.

Compared with `O=C(O)C(F)(F)F.c1cnc(N2CCOCC3(CN(Cc4ccsc4)CCO3)C2)nc1` (configuration not stated), `O=C(O)C(F)(F)F.c1cnc(N2CCOC3(COCCN(Cc4cc[nH]n4)C3)C2)nc1` (configuration not stated) is higher in “Percent Effect” value: -6.179% for the first, -4.382% for the second.

First: Cc1cnc(N2CCOC3(CCCN(C)C3)C2)nc1.O=C(O)C(F)(F)F (configuration not stated)
Second: Cc1cnc(N2CCOC3(CCCN(CC(=O)N(C)C)C3)C2)nc1.O=C(O)C(F)(F)F.O=C(O)C(F)(F)F (configuration not stated)
The “Percent Effect” value of the first is higher: -2.261% for the first, -7.39% for the second.

Compared with `CC(Cc1c(F)cccc1F)NC(=O)CN(CC(N)=O)C(C)C` (configuration not stated), `Cc1ccc(C(=O)N2C[C@@H]3CCN(C(C)C)C[C@@H]3C2)cn1.O=C(O)C(F)(F)F` is lower in “Percent Effect” value: 2.304% for the first, -22.14% for the second.

Going from `c1ccc(CNc2ncc(CN3CC[C@H]4CC[C@@H](C3)N4)cn2)cc1` to `CN(Cc1cc(C2CC2)on1)C(=O)CN1CC(c2ccccc2)CC1=O` (configuration not stated), the “Percent Effect” value rises from -14.93% to -9.848%.

First: O=C(c1ccc(F)c(F)c1)N1C[C@H]2CNC[C@H]2C1
Second: Cc1ccc(CC(=O)N2CCN(C(C)c3ccccc3F)CC2)cn1 (configuration not stated)
The “Percent Effect” value of the first is lower: -36.88% for the first, 7.645% for the second.

Compared with `COc1ccc(-c2ccccc2CCN)c(OC)c1`, `CCc1ccccc1OCCNCCc1c[nH]cn1` is lower in “Percent Effect” value: 16.22% for the first, -3.829% for the second.

Going from `Cn1cc(CN2CC[C@H]3[C@H]2CC(=O)N3Cc2ccncc2)cn1` to `Cn1cc(C(=O)N2CC[C@@H]3[C@@H]2CCN3Cc2ccncc2)cn1.O=C(O)C(F)(F)F.O=C(O)C(F)(F)F`, the “Percent Effect” value falls from 97.58% to 8.346%.

Compared with `CC(C)c1nccc([C@H]2C[C@@H]3CCN(Cc4ccoc4)C[C@H]3O2)n1`, `Cc1noc([C@H]2C[C@H]3OCC[C@H]3N(Cc3ccncc3)C2)n1` is higher in “Percent Effect” value: -1.768% for the first, 9.305% for the second.

Compared with `CCc1noc(CN(C)CCC(=O)Nc2ccc(C#N)c(Cl)c2)n1`, `CN(CCOCC1CC1)C(=O)Nc1ccc(C#N)c(Cl)c1` is higher in “Percent Effect” value: 4.268% for the first, 80.92% for the second.

Compared with `N#Cc1ccc(NC2CCN(c3ncccn3)CC2)cc1Cl`, `O=C(C1CCC1)N1CC[C@]2(O)CCN(Cc3ncccn3)C[C@@H]2C1` is higher in “Percent Effect” value: -9.238% for the first, 9.794% for the second.

Going from `CCCN1CC[C@@H]2OC[C@H](C(=O)Nc3cccnc3)C[C@@H]2C1.O=C(O)C(F)(F)F.O=C(O)C(F)(F)F` to `CC(C)N1CC[C@@H]2OC[C@H](C(=O)Nc3cccnc3)C[C@@H]2C1.O=C(O)C(F)(F)F.O=C(O)C(F)(F)F`, the “Percent Effect” value falls from 103.7% to 84.8%.

First: O=C(Nc1cccnc1)[C@H]1COC[C@H]2CN(C3CCCC3)C[C@H]21.O=C(O)C(F)(F)F.O=C(O)C(F)(F)F
Second: O=C(Nc1cccnc1)[C@H]1CN(C2CCCC2)C[C@H]2OCC[C@@H]12.O=C(O)C(F)(F)F.O=C(O)C(F)(F)F
The “Percent Effect” value of the first is higher: 10.99% for the first, 2.861% for the second.

First: CCOCCN1C[C@H](C(=O)Nc2cccnc2)[C@@H]2CCO[C@@H]2C1.O=C(O)C(F)(F)F.O=C(O)C(F)(F)F
Second: O=C(Nc1cccnc1)[C@@H]1C[C@H]2OCC[C@H]2N(Cc2ccsc2)C1.O=C(O)C(F)(F)F.O=C(O)C(F)(F)F
The “Percent Effect” value of the first is higher: 4.673% for the first, -12.16% for the second.

Compared with `CN(Cc1ccccn1)C1CCC[C@@H]2CN(CC3CC3)C[C@H]12.O=C(O)C(F)(F)F.O=C(O)C(F)(F)F` (some centres not stated), `CN1CC[C@@H]2OC[C@H](C(=O)N(C)Cc3ccccn3)C[C@@H]2C1.O=C(O)C(F)(F)F.O=C(O)C(F)(F)F` is higher in “Percent Effect” value: -32.78% for the first, 91.38% for the second.

Going from `O=C(Nc1cccnc1)[C@H]1CO[C@H]2CCNC[C@H]2C1.O=C(O)C(F)(F)F.O=C(O)C(F)(F)F` to `O=C(Nc1cccnc1)[C@H]1C[C@@H]2CCN(Cc3nccs3)C[C@@H]2O1.O=C(O)C(F)(F)F.O=C(O)C(F)(F)F`, the “Percent Effect” value falls from 99.23% to 21.14%.

First: CN(C)C(=O)[C@@H]1CC[C@@H]2[C@@H](CCN2Cc2ccccn2)O1.O=C(O)C(F)(F)F.O=C(O)C(F)(F)F
Second: Cc1noc(C)c1CN1CC[C@H]2O[C@@H](C(=O)N3CCCC3)CC[C@H]21.O=C(O)C(F)(F)F
The “Percent Effect” value of the first is lower: -15.27% for the first, 9.45% for the second.

First: Cl.O=C(C1CCC1)N1CCC2(CCNCC2)C1
Second: Cc1noc(C)c1CN1CCCC2(CCN(C(=O)C3CC3)C2)C1 (configuration not stated)
The “Percent Effect” value of the first is lower: -22.91% for the first, 106.9% for the second.

First: O=C(Cc1ccc(O)c(Cl)c1)N1CCN(CC2CC2)[C@@H]2CS(=O)(=O)C[C@@H]21
Second: CC(C)=CCN1C[C@H]2CC[C@@H]1CN(Cc1cc(=O)[nH]c(=O)[nH]1)C2
The “Percent Effect” value of the first is lower: 2.879% for the first, 7.172% for the second.

Compared with `Cc1cc(C)c(CNc2cnc3ccccc3n2)c(=O)[nH]1`, `Cc1cc(NCCc2c[nH]cn2)nc(-c2cccnc2)n1` is higher in “Percent Effect” value: 10.07% for the first, 99.48% for the second.

Going from `CC1COC2(CCN(C(=O)c3ncoc3C(C)C)CC2)O1` (configuration not stated) to `Cc1noc([C@]23COC[C@H]2CN(C(C)C)C3)n1.O=C(O)C(F)(F)F`, the “Percent Effect” value falls from 0.05226% to -9.217%.

First: O=C(O)C(F)(F)F.O=C(O)C(F)(F)F.O=C1[C@H]2CN(Cc3ccoc3)C[C@H]2CN1Cc1ccncc1
Second: Cc1cc(CN2C[C@@H]3COC[C@]3(CNC(=O)N3CCCC3)C2)no1.O=C(O)C(F)(F)F
The “Percent Effect” value of the first is higher: 1.4% for the first, -10.59% for the second.

Compared with `CS(=O)(=O)Cc1nc(CN2CC=C(c3ccccc3)CC2)cs1`, `Cc1noc(C)c1CN(C)C(=O)CN1CC(c2ccccc2)CC1=O` (configuration not stated) is lower in “Percent Effect” value: 9.315% for the first, -0.5183% for the second.

First: Cc1noc([C@@H]2C[C@H]3OCC[C@H]3N(C(C)C)C2)n1.O=C(O)C(F)(F)F
Second: COCCNC(=O)[C@@]12CCO[C@@H]1CCN(Cc1c(C)noc1C)C2.O=C(O)C(F)(F)F
The “Percent Effect” value of the first is higher: 82.77% for the first, -6.3% for the second.

First: Cc1nc(COC[C@H]2CC[C@H]3NCC[C@H]3O2)cs1.Cl.Cl
Second: Cc1cc(CN(C)C(=O)CN2CCCC2=O)no1
The “Percent Effect” value of the first is lower: -19.37% for the first, 135.7% for the second.

Going from `Cc1noc(C)c1CN1CCCC2(CCN(CC3CCCC3)C2)C1.O=C(O)C(F)(F)F` (configuration not stated) to `Cc1noc(C)c1CN1CC2(CCCCN2C)CC1=O.O=C(O)C(F)(F)F` (configuration not stated), the “Percent Effect” value falls from 102.6% to -9.804%.

Compared with `COCCNC1(c2ccc(Cl)cc2)CCOCC1`, `O[C@@]1(CNCCCOc2cccnc2)CCCN2CCCC[C@@H]21` is lower in “Percent Effect” value: 5.533% for the first, -22.25% for the second.

First: Cc1cnc(NCCc2c[nH]cn2)nc1-c1ccnn1C
Second: CCc1noc(CC)c1CC(=O)N1CCCC(N2CCCCC2)C1 (configuration not stated)
The “Percent Effect” value of the first is higher: -2.604% for the first, -13.04% for the second.
